Values joined by “and” are separate entries in the source; they are usually repeats but may differ in a detail not shown here. Equal values may be shown once. Inconclusive results are not listed. A number with no mark means an inactive call. Active and inactive are the calls of the source. Calls follow the shape of the dose curve; as a rule, active = well fitted curve in either direction with a large enough effect (not every such curve was filed as active); inconclusive = small, poorly fitted or top-dose-only effect, or another doubt; inactive = flat fitted curve, though single readings scatter.
% is scaled to controls: 0 for no effect and ±100 for the full control effect.

A short description of the first assay: NFAT Signaling Pathway (AID 444). To be noted: Jurkat NFAT-bla M1, carbachol, beta-lactamase ratio, 5 h; at 7.69 µM (top of the series) unless noted. The text has this: NCGC Assay Overview: The nuclear factor of activated T cells (NFAT) family of transcription factors has been found primarily in most immune system cells and some other non-immune cells. NFAT plays the immunomodulatory role, primarily in T-cell activation and differentiation. NFAT target genes are also involved in the regulation of apoptosis and differentiation in non-immune cell types. The NFAT sequence was engineered to the upstream of the ?-lactamase reporter gene and transfected into Jurkat cells with co-transfection of muscarinic receptor1 [provided by Invitrogen Corp]. When an extracellular stimulus, such as carbachol, binds to the GPCR M1 receptor, it stimulates a signaling cascade that activates NFAT response element and ?-lactamase expression by phosphorylating the NFAT binding protein. This cell based ?-lactamase reporter gene assay can accurately monitor any changes occurring along the NFAT pathway, and can be used for screening small molecule inhibitor or activator upon activation by carbachol EC50 concentration. A small molecular library were screened in a titration series resulting in AC50s (can be either IC50s or EC50s).
NCGC Assay Protocol Summary: The cells were prepared in RPMI 1640 medium containing 0.1% dialyzed FBS and 25 mM HEPES at 1.6 x 10^6cell/ml. The assay was performed in 1536-well plate format as follows: 5 ul of cell preparation 23 nl of compounds 1ul of carbachol (final concentration 1 uM) Briefly centrifuge the plates and incubate at 37 °C for 5 hours 1 ul of CCF4 dye mixture Incubate the plates at RT for 1 hour Read the plate in EnVision plate reader (Ex= 405nm, and Em1=460nm and Em2=530nm). The %Activity was determined from the ratio of 460nm/530nm. Data normalization and AC50 calculations were accomplished using GeneData software.
Turning to `COc1ccc(Oc2ncc3ncc(=O)n(C)c3n2)cc1`, the activity change, negative = inhibition was -6.92%.

Regarding `O=C(Oc1ccccc1)N1CCC2(CC1)CCN(c1ccccc1)CC2`, the activity change, negative = inhibition was -26.1%.

`CC(=O)N1CCC2(CCCN(C(=O)Nc3cccc(F)c3)C2)CC1`: the activity change, negative = inhibition is 13.9%.

For the molecule `CN1CCN(c2ncc3ncc(=O)n(C4CC4)c3n2)CC1`, the activity change, negative = inhibition was -12.8%.

Turning to `O=c1c(-c2ccc(F)cc2)nc2cnc(Oc3ccccc3)nc2n1Cc1cccs1`, the activity change, negative = inhibition was 2.8%.

For `COc1cccc(Cn2c(=O)cnc3cnc(Oc4ccccc4)nc32)c1`, the activity change, negative = inhibition is -0.253%.

Regarding `CN1CCN(c2nc(-c3ccccc3C(F)(F)F)nc3ccccc23)CC1`, the activity change, negative = inhibition was -6.69%.

As to `CC(C)NC(=O)N1CCCC2(CCN(C(=O)c3ccncc3)CC2)C1`, the activity change, negative = inhibition is 8.27%.

Take `O=c1c(-c2cc(F)cc(F)c2)nc2cnc(Nc3ccccc3)nc2n1C[C@H]1CCCO1`: the activity change, negative = inhibition is -13.7%.

As to `COc1ccccc1-c1cc(NCc2cccnc2)ncn1`, the activity change, negative = inhibition was -4.97%.

In the case of `Cc1noc(C)c1-c1ccc2ncnc(NC3CCNCC3)c2c1`, the activity change, negative = inhibition is -27.4%.

Consider `COc1ncc2nc(C)c(=O)n(C3CC3)c2n1`, for which the activity change, negative = inhibition was -4.48%.

Turning to `O=C(c1csnn1)N1CCC2(CC1)CN(c1ccncc1)C2`, the activity change, negative = inhibition was -12.8%.

For the molecule `O=C(c1ccncc1)N1CCC2(CC1)CCN(c1ccccc1)CC2`, the activity change, negative = inhibition was 12.8%.

With `COCC(=O)N1CCC2(CC1)CCN(C(=O)Nc1ccc(OC)cc1)CC2`, the activity change, negative = inhibition is 6.08%.

For the molecule `COc1ccc(-n2c(=O)cnc3cnc(N4CCNCC4)nc32)cc1`, the activity change, negative = inhibition was 0.78%.

Take `O=C(c1csnn1)N1CCC2(CC1)CN(C(c1ccccc1)c1ccccc1)C2`: the activity change, negative = inhibition was -2.37%.

For `CCNc1ncc2ncc(=O)n(C3CC3)c2n1`, the activity change, negative = inhibition is -6.86%.

Consider `CS(=O)(=O)Nc1cccc(-c2ccc3ncnc(N4CCNCC4)c3c2)c1`, for which the activity change, negative = inhibition is 23.1%.

Turning to `CS(=O)(=O)N1CCC[C@@]2(CCN(C(=O)Nc3cccc(F)c3)C2)C1`, the activity change, negative = inhibition is 16.7%.

As to `O=c1cnc2cncnc2n1Cc1ccccc1`, the activity change, negative = inhibition was -13.5%.

Regarding `COC(=O)N1CCC2(CC1)CN(C(c1ccccc1)c1ccccc1)C2`, the activity change, negative = inhibition is -16.9%.

With `Cc1ccccc1-c1cncnc1Nc1ccc(F)cc1`, the activity change, negative = inhibition was 3.46%.

Take `O=C(c1csnn1)N1CCC2(CCCN(Cc3cc(C(F)(F)F)cc(C(F)(F)F)c3)C2)CC1`: the activity change, negative = inhibition was 10.5%.

Consider `CC(C)NC(=O)N1CC[C@@]2(CCCN(C(=O)c3cc(C(F)(F)F)cc(C(F)(F)F)c3)C2)C1`, for which the activity change, negative = inhibition is 9.52%.

For the molecule `COc1cccc(Cn2c(=O)c(C)nc3cnc(OC)nc32)c1`, the activity change, negative = inhibition is 5.79%.

In the case of `N#Cc1cccc(-c2nc3cnc(N4CCOCC4)nc3n(C[C@H]3CCCO3)c2=O)c1`, the activity change, negative = inhibition was 1.23%.

Regarding `c1ccc(-c2ccc(N3CC4(CCNCC4)C3)cc2)cc1`, the activity change, negative = inhibition was 4.74%.

`O=C(Oc1ccccc1)N1CCC2(CC1)CCN(c1ncccn1)CC2`: the activity change, negative = inhibition was -8.96%.

Turning to `CN(C)C(=O)c1ccc(-c2cncnc2NC2CCNCC2)cc1`, the activity change, negative = inhibition is 9.18%.

Take `COc1ccc(NC(=O)N2CCCC3(CCN(C(=O)c4c(C)noc4C)CC3)C2)cc1`: the activity change, negative = inhibition is 7.7%.

As for `COCC(=O)N1CCC[C@@]2(CCN(C(=O)Nc3cccc(F)c3)C2)C1`, the activity change, negative = inhibition was 9.68%.

For `COc1ccc(-c2nc3cnc(N4CCNCC4)nc3n(Cc3cccs3)c2=O)cc1`, the activity change, negative = inhibition was 182% [activator] (active).

For the molecule `O=C(c1cnccn1)N1CCC2(CC1)CN(c1ccncc1)C2`, the activity change, negative = inhibition is -19.4%.

`COc1ccc(CNc2ncncc2-c2cccnc2)c(OC)c1`: the activity change, negative = inhibition is 4.08%.

Turning to `Cc1ccccc1-c1cc(N(C)C)ncn1`, the activity change, negative = inhibition was -0.723%.

`CCSC(N)=Nc1ccc(C(F)(F)F)cc1`: the activity change, negative = inhibition is 0.554% [at 38 µM].

Turning to `Cc1noc(C)c1-c1cc(N(C)C)ncn1`, the activity change, negative = inhibition was 9.29%.

The assay is the same for the next values; noted with them: Jurkat NFAT-bla M1, carbachol, beta-lactamase ratio, 5 h; at 17.2 µM (top of the series).
On to `CCCNC[C@H](O)COc1ccccc1C(=O)CCc1ccccc1`, for which the activity change, negative = inhibition was 3.46%.

Still in this assay, the particulars now being: Jurkat NFAT-bla M1, carbachol, beta-lactamase ratio, 5 h; at 38 µM (top of the series).
Take `CCCNC[C@H](O)COc1ccccc1C(=O)CCc1ccccc1`: the activity change, negative = inhibition was 1.4% and 9.3%.

For the origin of these results see PubChem BioAssay (NCATS).
